# Measurements as given in ChEMBL document CHEMBL3988442, “University of Dundee, Small-Polar-MMV Screening Library” (2021).
# For some assays here: Entries with a potency or affinity are not part of this list.
# Experiments:
# Parameters in all cases: scale not given: direction of the effect not stated beside the values
# [1] = target: Protein translocase subunit SecA (Escherichia coli (strain K12)) (UniProt P10408); assay: Assay to Identify E. coli SecA ATPase Inhibitors; type: functional; settings: 30 µM
# Protein translocase subunit SecA (Escherichia coli (strain K12)), sequence (P10408 whole entry): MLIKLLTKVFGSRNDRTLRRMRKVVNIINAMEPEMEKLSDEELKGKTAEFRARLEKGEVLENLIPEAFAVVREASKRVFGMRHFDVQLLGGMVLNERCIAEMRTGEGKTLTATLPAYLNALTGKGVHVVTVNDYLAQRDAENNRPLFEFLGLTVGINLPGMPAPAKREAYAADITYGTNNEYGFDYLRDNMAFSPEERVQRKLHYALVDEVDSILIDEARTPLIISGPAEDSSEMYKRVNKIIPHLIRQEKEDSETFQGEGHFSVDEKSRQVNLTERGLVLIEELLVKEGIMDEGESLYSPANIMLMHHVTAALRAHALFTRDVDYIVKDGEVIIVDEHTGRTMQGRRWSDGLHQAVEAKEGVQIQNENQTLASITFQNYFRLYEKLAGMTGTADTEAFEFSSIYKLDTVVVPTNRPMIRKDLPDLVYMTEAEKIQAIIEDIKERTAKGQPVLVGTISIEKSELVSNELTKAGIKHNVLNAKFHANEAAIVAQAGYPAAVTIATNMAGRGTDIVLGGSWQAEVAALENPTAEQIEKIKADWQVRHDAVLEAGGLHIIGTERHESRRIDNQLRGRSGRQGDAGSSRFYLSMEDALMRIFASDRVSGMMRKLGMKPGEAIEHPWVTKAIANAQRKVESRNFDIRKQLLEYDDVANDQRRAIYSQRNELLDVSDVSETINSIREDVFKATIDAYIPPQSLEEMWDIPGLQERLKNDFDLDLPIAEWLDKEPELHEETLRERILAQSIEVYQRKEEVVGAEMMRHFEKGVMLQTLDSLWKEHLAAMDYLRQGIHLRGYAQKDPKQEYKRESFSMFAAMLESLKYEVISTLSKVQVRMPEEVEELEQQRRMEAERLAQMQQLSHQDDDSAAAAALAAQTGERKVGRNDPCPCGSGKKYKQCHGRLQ
# [2] = target: T1, Ubiquitin-activating enzyme e1, putative (Leishmania donovani (strain BPK282A1)) (UniProt E9BSI1); assay: Leishmania donovani Ubiquitin Activating Enzyme (LdE1); type: functional; settings: 30 µM
# T1 sequence (whole entry): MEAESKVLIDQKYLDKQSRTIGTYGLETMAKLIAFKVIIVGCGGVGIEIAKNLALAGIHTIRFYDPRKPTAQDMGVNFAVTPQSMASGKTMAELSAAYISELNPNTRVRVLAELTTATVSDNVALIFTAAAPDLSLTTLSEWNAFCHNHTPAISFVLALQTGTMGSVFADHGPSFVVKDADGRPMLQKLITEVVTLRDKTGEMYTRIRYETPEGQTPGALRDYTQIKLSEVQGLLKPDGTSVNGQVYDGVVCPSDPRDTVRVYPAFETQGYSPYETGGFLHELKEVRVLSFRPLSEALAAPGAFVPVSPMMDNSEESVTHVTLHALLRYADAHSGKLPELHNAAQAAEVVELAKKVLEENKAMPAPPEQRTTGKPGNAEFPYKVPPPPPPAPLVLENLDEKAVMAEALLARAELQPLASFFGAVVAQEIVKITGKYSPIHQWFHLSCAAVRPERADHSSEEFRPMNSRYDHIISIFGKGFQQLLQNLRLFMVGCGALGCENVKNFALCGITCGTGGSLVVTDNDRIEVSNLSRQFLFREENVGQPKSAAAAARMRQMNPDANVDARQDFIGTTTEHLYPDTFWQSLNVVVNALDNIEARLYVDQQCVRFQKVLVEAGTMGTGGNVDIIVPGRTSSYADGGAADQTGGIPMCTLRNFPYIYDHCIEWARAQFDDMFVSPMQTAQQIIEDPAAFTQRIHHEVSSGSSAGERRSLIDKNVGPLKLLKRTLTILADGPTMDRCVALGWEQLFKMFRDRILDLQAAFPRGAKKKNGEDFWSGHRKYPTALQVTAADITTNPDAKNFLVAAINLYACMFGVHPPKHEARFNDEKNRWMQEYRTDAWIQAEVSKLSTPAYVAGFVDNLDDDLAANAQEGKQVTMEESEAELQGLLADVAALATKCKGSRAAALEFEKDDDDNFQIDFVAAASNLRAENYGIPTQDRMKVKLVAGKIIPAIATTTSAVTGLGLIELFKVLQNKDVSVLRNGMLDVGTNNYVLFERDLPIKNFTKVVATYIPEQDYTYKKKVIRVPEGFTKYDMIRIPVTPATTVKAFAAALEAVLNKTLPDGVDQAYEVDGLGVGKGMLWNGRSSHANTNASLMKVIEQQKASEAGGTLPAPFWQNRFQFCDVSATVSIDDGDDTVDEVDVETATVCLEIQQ
# [3] = target: AMP-activated protein kinase, AMPK (Homo sapiens) (UniProt P54646+O43741+P54619+Q9UGJ0+Q9Y478+Q13131+Q9UGI9); assay: AMP-dependent Kinase enzyme assay. An in vitro enzyme assay that detects ADP turnover that is directly proportional to AMPK activity. This uses naive AMPK that is activated during the assay with MK-8722; type: functional; settings: 30 µM
# [4] = target: Sialic acid-binding Ig-like lectin 9 (Homo sapiens) (UniProt Q9Y336); assay: Hs-Siglec9 ALPHAscreen SOP 20170721; settings: 10 µM
# Sialic acid-binding Ig-like lectin 9 (Homo sapiens), sequence (Q9Y336 whole entry): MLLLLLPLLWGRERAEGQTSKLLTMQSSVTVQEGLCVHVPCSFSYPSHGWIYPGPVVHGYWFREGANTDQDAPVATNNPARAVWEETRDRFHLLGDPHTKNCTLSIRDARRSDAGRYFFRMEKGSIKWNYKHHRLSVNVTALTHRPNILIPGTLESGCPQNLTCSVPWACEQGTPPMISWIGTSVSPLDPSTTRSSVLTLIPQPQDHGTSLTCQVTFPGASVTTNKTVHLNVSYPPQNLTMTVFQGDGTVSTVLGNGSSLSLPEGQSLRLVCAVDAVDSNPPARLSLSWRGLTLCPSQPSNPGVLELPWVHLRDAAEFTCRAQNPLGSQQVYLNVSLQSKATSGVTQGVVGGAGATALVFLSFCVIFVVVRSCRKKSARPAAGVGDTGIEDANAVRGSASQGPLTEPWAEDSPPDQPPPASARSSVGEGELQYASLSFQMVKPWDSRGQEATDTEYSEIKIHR
# Trypanosoma cruzi = assay: Trypanosoma cruzi phosphomannomutase and mannose-1-phosphate guanylyltransferase assay; type: functional; settings: 10 µM
# [5] = target: T2, Arginase-2, mitochondrial (Homo sapiens) (UniProt P78540); assay: in vitro enzyme assay to detect the production of urea directly proportional to the activity of Arginase II; type: functional; settings: 33.3 µM; also: in the data most compounds retested in dose-response had high values
# T2 sequence (whole entry): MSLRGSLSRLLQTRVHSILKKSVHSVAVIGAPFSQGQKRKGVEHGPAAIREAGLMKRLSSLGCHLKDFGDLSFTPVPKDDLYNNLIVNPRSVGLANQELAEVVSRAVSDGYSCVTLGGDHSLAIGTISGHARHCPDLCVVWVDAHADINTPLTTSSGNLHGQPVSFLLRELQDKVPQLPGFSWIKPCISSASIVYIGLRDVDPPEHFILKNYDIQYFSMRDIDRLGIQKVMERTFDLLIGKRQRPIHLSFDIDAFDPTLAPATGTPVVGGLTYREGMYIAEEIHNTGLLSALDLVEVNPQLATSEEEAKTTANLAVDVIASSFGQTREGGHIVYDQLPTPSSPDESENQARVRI
# [6] = target: T3, Proteasome subunit beta (Trypanosoma cruzi) (UniProt O96673); assay: Trypanosoma cruzi proteasome chymotrypsin-like activity (TcProtChymo) assay.; also: in the data most compounds retested in dose-response had high values; type: functional; settings: 9.37 µM
# T3 sequence (whole entry): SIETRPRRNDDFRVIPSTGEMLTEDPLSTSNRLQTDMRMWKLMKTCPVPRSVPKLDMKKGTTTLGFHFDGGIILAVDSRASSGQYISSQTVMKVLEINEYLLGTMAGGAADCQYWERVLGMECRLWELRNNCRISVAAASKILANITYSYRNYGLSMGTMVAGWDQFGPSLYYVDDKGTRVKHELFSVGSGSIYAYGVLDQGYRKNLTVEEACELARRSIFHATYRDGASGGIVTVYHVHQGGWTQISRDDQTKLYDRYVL
# Homo sapiens = species on record: Homo sapiens; assay: To identify inhibition of the IFN signalling (Jak-Stat) pathway via expression of an eGFP reporter gene under the control of an IFN-stimulated response element (ISRE) containing MxA promoter.; type: functional; settings: 30 µM
# [7] = target: T4, Tyrosyl-tRNA synthetase, putative (Trypanosoma cruzi (strain CL Brener)) (UniProt Q4DSP6); assay: Trypanosoma cruzi tyrosyl tRNA synthetase (TcYRS) _High Tyrosine SOP; type: functional; settings: 30 µM; also: in the data most compounds retested in dose-response had high values
# T4 sequence (whole entry): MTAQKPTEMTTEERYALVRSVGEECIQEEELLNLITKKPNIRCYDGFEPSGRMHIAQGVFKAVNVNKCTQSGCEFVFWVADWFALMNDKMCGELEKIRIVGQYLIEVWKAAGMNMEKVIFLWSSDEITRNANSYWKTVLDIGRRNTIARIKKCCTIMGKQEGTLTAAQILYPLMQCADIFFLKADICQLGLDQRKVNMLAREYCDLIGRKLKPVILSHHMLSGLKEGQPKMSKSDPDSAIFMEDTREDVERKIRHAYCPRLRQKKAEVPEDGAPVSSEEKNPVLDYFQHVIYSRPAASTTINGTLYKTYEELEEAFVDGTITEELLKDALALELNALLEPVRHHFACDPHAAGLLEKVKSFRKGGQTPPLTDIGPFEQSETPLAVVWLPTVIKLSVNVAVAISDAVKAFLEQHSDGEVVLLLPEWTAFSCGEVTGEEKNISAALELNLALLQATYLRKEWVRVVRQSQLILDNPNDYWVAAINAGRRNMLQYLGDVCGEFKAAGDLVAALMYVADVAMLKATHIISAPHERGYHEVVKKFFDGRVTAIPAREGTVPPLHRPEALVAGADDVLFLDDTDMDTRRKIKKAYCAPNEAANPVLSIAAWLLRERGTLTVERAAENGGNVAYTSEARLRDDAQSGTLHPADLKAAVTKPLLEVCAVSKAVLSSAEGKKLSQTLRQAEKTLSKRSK
# [8] = target: T4, Tyrosyl-tRNA synthetase, putative (Trypanosoma cruzi (strain CL Brener)); assay: Trypanosoma cruzi tyrosyl tRNA synthetase (TcYRS) SOP; type: functional; settings: 30 µM
# [9] = target: Chromo domain-containing protein 1 (Saccharomyces cerevisiae (strain ATCC 204508 / S288c) (Baker's yeast)) (UniProt P32657); assay: ScCHD-1 Enzyme Inhibition Assay; type: functional; settings: 30 µM; also: in the data most compounds retested in dose-response had high values
# Chromo domain-containing protein 1 (Saccharomyces cerevisiae (strain ATCC 204508 / S288c) (Baker's yeast)), sequence (P32657 whole entry, the tested form may be a part): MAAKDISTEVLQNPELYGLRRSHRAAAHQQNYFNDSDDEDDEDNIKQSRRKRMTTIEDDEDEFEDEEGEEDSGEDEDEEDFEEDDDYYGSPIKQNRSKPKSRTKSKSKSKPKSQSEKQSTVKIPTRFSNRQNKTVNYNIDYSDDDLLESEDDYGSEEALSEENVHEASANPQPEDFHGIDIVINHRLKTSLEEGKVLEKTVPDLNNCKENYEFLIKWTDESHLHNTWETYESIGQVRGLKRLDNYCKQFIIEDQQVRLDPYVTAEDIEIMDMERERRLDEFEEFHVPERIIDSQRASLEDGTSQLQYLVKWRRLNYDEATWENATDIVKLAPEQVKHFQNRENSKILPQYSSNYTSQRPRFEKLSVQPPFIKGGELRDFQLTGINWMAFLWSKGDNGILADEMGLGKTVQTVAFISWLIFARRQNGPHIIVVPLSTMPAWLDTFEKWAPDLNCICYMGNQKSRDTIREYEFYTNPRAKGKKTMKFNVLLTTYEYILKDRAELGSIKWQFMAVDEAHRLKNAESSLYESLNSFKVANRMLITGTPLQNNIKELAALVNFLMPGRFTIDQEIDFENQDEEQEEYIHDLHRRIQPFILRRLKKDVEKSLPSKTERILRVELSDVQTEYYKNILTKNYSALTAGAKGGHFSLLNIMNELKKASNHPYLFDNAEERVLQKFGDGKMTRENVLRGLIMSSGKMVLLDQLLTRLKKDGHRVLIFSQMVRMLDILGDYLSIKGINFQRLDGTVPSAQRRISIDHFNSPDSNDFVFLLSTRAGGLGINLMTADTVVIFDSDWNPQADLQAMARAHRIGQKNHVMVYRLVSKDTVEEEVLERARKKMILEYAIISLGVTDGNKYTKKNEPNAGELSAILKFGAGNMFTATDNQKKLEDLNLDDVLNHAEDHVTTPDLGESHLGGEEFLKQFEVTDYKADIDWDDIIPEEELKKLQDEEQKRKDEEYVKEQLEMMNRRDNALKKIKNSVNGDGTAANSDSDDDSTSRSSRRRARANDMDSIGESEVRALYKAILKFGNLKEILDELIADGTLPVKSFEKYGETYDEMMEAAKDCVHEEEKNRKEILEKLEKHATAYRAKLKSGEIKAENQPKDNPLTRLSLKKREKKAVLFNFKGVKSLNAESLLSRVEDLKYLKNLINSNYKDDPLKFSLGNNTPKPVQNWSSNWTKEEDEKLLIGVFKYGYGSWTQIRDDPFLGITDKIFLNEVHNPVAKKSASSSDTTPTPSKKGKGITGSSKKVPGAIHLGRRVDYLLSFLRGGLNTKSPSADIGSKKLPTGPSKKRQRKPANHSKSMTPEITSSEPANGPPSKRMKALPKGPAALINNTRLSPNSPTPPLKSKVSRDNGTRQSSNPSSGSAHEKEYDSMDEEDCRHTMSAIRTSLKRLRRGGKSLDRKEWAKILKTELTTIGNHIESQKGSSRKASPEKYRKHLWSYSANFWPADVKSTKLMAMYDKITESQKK
Compound,Percent Effect [1],Percent Effect [2],Percent Effect [3],Percent Effect [4],Percent Effect (Trypanosoma cruzi),Percent Effect [5],Percent Effect [6],Percent Effect (Homo sapiens),Percent Effect [7],Percent Effect [8],Percent Effect [9]
Cc1nn(C)c(Cl)c1C1CCCN1C(=O)c1ccc2c(c1)OCO2 (stereo unspecified),-1.18%,-2.7%,-7.03%,-0.722%,-5.38%,-2%,-0.901%,13.8%,0.493%,-6.17%,0.203%
Cc1nccn1C1CCCN(C(=O)c2ccc(N(C)C)nc2)C1 (stereo unspecified),-4.63%,7.89%,-3.59%,3.06%,6.26%,-1.08%,7.36%,7.13%,7.39%,18.5%,-0.744%
c1ccc2oc(NC3CCCN(Cc4noc(C5CC5)n4)C3)nc2c1 (stereo unspecified),-1.73%,-5.41%,-1.19%,-0.829%,4.63%,3.81%,7.93%,-1.13%,2.65%,4.88%,5.42%
Cn1cnc2c(N3CCCC3)nc(C3CCNCC3)cc21,-0.224%,13.3%,-2.65%,0.534%,0.965%,-48.6%,9.23%,1.97%,3.12%,20%,-8.26%
O=C(CN1CCCCC1Cn1cncn1)NCc1ccccn1 (stereo unspecified),-0.608%,2.53%,-4.5%,-1.76%,-5%,5.32%,-6.31%,11%,4.43%,3.8%,-4.29%
c1cnn(CC2CN(CCc3ccncc3)CCO2)c1 (stereo unspecified),1.49%,13%,1.87%,-13.5%,-2.06%,0.632%,6.22%,32%,4.76%,21.2%,-16.1%
CN(C)CC1(O)CCN(S(=O)(=O)c2ccc(F)cc2)C1 (stereo unspecified),-4.76%,20.3%,6.17%,-4.76%,3.36%,-3.94%,17.3%,10.1%,5.38%,9.09%,65.3%
O=C(C1CCCCN1Cc1nc(-c2ccco2)no1)N1CCCC1 (stereo unspecified),-8.23%,-2.7%,7.91%,4.5%,-5.11%,-1.66%,2.33%,6.46%,0%,3.66%,5.11%
Cc1noc(Cl)c1CC(=O)N1CCCC(n2cccn2)C1 (stereo unspecified),-7.2%,15.8%,-1.76%,0.841%,-0.0934%,-3.96%,0.592%,-4.99%,10.3%,16.1%,1.45%
CCc1nnc2n1CC(CNCc1ccncc1)CC2 (stereo unspecified),1.7%,4.17%,-9.25%,-5.88%,-3.6%,5.3%,19.6%,-6.46%,5.26%,0%,-3.45%
CC(C)c1nn(C)c(Cl)c1CNCc1ccc2c(c1)OCCO2,-4.72%,10.5%,2.72%,8.57%,3.27%,-5.04%,2.28%,-34.1%,5.42%,16.1%,0.827%
Cc1n[nH]cc1CNc1ccc2c(c1)N(C(=O)OC(C)(C)C)CCC2,-6.86%,7.79%,-1.81%,5.14%,1.08%,-8.28%,7.65%,4.68%,4.3%,8.64%,0.972%
CN(Cc1ccc(F)cc1)CC1(O)CCN(C(=O)c2cccn2C)C1 (stereo unspecified),-6.43%,13.3%,2.06%,5.19%,3.15%,-4.43%,0.969%,3%,6.38%,8.97%,-9.32%
COCCC(=O)Nc1ccnc(Oc2ccccc2)c1,2.99%,-5.26%,0.138%,-14%,-6.91%,7.1%,15.4%,19.5%,1.06%,7.79%,-6.2%
Cn1ccnc1CN1CCN(c2ccc(C#N)cn2)CC1,-0.525%,-67.6%,39.5%,9.32%,0.464%,1.29%,6.64%,7.75%,6.93%,15.8%,-4.02%
COCCN1C(=O)C[C@H]2[C@H]1CCN2Cc1cccc(C#N)c1,-2.88%,2.67%,7.27%,-1.09%,-2.95%,3.03%,5.9%,6.32%,1.06%,1.28%,1.66%
